# Compound activity (PubChem)
# Hits are enriched below; roughly 21% of the tested compounds scored in any of these assays.
# Shiga toxin inh: blocks Shiga toxin action in Vero cells; AID 2315; inhibition, % at 38.7 µM; actives 9.2% (n = 290,000); Vero cells, Shiga toxin protein synthesis inhibition reporter; in the data active means inhibition mostly above about 28%, no sharp cut-off; inactive means mostly below about 43%; further: 0% is about no effect
# CHX counter: counter-screen for Shiga toxin inhibitors: cycloheximide protein synthesis inhibition | max response, % | AID 2314 | actives 12% (n = 300,000) | cell reporter, cycloheximide protein synthesis inhibition counterscreen; in the data active means max response mostly above about 13%, no sharp cut-off; inactive means mostly below about 14%; further: read at 38.3 µM for the half of the compounds with a filed dose; 0% is about no effect
# Pf growth 96h: P. falciparum growth inhibition at 96 hours. Potency, µM (titrated, usually from 28.7 µM), inactives show at the highest dose activity change, negative = inhibition, actives largely listed as inhibitors. P. falciparum luciferase reporter growth, 96 h. actives 6.9% (n = 320,000); further: potency means the concentration at half of the fitted maximal effect; on the % scale 0 is the no-effect control and ±100 the full control effect
#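 P. falciparum expressing integrated firefly luciferase grown in erythrocytes (2% hematocrit, 0.05% parasitemia final) with compounds for 96 hours at 37 C, 5% CO2. Growth inhibition read as loss of luminescence after adding luciferase detection reagent.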
# SARS PLpro yeast: inhibitors of SARS-CoV papain-like protease in yeast | S. cerevisiae expressing SARS-CoV PLpro, growth rescue | Potency, µM (doses to about 32.9 µM), for inactives: at the highest dose activity, positive = growth rescue, actives largely listed as activators | actives 0.19% (n = 330,000) | AID 485353; calls by dose curve; further: potency means the concentration at half of the fitted maximal effect; 0% is about no effect; nearly all actives have a fitted effect of over 55% in size
# Pf growth 48h: inhibits P. falciparum growth in the first generation, 48 h | P. falciparum luciferase growth in erythrocytes, 48 h | Potency, µM (series often up to 28.7 µM), for inactives: at the highest dose activity change, negative = inhibition, hits mostly inhibitors | actives 5.9% (n = 310,000) | AID 504832; further: potency means the concentration at half of the fitted maximal effect; on the % scale 0 is the no-effect control and ±100 the full control effect
#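 Compounds are pin-transferred into medium, infected erythrocytes (2% hematocrit, 0.1% parasitemia final) are added, and plates sit one parasite generation at 37 C in 5% CO2. Detection reagent is then added and luminescence measured.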
# NS1 inh: influenza NS1 inhibition; AID 2326; Potency, µM (series often up to 46.1 µM), inactives show at the highest dose activity, positive = more growth; actives 0.4% (n = 270,000); calls by dose curve; further: potency means the concentration at half of the fitted maximal effect; actives are rising curves; nearly all actives have a fitted effect of over 50% in size
#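 Recovery from NS1-induced slow growth read by OD600 in budding yeast switched to galactose assay medium (pH 6.0, -URA) at 1:100 dilution. Compound 23 nl per well; the matching strain lacking NS1 serves as control.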
# * marks the source's active call; other numbers are inactive results; u = inconclusive; x = no result given; [ ] = remark or other dose. Unless noted, the call rests on the fitted dose curve; in most records, active means well fitted inhibition curve with a large enough effect; inconclusive means small, poorly fitted or top-dose-only effect, or another doubt; inactive means no such curve, though single readings can be large or run the other way.
SMILES,Shiga toxin inh,CHX counter,Pf growth 96h,SARS PLpro yeast,Pf growth 48h,NS1 inh
CC(=O)Nc1ccc(C(=O)CSc2ncn(-c3ccccc3)n2)cc1,8,23*,13µM*,-6%,33%,2%
CCOc1ncccc1C(=O)OCC(=O)c1ccc(C)c(C)c1,70*,43*,40%,0%,5%,x
Cc1cccc(N2CCN(c3ccc4cc(S(=O)(=O)N5CCCCC5)ccc4n3)CC2)c1C,-3,0,u,-1%,12µM*,2%
CC(C)(CO)C(O)C(=O)NCCCC(=O)O (configuration not stated),x,x,-17%,x,-92%,x
C=COCCNC(=S)N1CCOCCOCCN(C(=S)NCCOC=C)CCOCC1,8,-11,12%,2%,u,x
CCOC(=O)N1CCC(N2C(=O)c3ccccc3C2Nc2cc(Cl)c(OC)cc2OC)CC1 (configuration not stated),-15,-3,u,1%,13µM*,-25%
CCc1ccc(N(CC(=O)Nc2ccccc2C(=O)N2CCCC2)S(C)(=O)=O)cc1,-24,-2,1%,4%,-2%,8%
O=C(c1nc2ccc(Cl)cn2c1CN1CCC[C@H]1CO)N1CCCCCCC1,-4,-3,41%,u,u,3%
Cc1nn(CC(=O)Nc2ccc(Cl)cn2)c(C)c1[N+](=O)[O-],-5,-5,-29%,-1%,x,13%
CN1CCN(CC(=O)Nc2cc(S(=O)(=O)N3CCOCC3)ccc2Cl)CC1,x,x,11%,0%,9%,x
c1ccc(CNc2nc(-c3ccccc3)nc3ccccc23)cc1,x,-5,-91%,-15%,u,-144%
CCN(CC)CCn1c2c(c(SCC(=O)Nc3ccc4c(c3)OCCO4)nc1=O)CCC2,x,x,2.1µM*,0%,u,x
CC(C)CC1c2[nH]c3ccccc3c2CCN1C(=O)c1cnccn1 (configuration not stated),76*,51*,u,1%,u,1%
COc1ccc2c(c1)C(C)=CC(C)(C)N2C(=O)CN1C(=O)CCC1=O,-3,-2,u,u,-18%,6%
CN(C)S(=O)(=O)c1ccc(N2CCCC2)c(C(=O)Nc2ccc(F)cc2F)c1,x,x,u,1%,u,x
COc1ccc([C@@H]2Sc3cc(OC)ccc3N(CCN(C(C)C)C(C)C)C(=O)[C@H]2OC(C)=O)cc1,-5,-6,u,0%,12µM*,-13%
Cc1ccc([N+](=O)[O-])cc1NC(=O)CN1CCC(C)CC1,-14,-2,-5%,2%,1%,15%
COC(=O)c1ccc(COc2ccc(NC(C)=O)cc2)o1,16,-1,67%,0%,87%,-1%
CCCCC(=O)Nc1ccc(C(=O)N(CC)c2ccccc2C)cc1,-7,-3,u,0%,u,-4%
CN(CCc1ccccc1)Cc1ccccc1[N+](=O)[O-],42,17*,59%,-1%,x,4%
CC1CN(C(=O)c2cc(-c3ccncc3)nc3ccccc23)CC(C)O1 (configuration not stated),x,x,-10%,-3%,-29%,x
C/C(N)=C(/C#N)C(=O)CSc1nnc(-c2ccc3c(c2)OCO3)o1,99*,44*,x,7%,195%,-2%
O=C(CCCN=C1NS(=O)(=O)c2ccccc21)Nc1ccc(Cl)cc1,x,x,-12%,-8%,-10%,x
CCCCn1c(-c2ccc(Br)cc2F)nc2c1c(=O)[nH]c(=O)n2CC(C)C,-10,-1,u,3%,10µM*,-2%
CN1CCC[C@H]1CCNC(=O)c1c(-c2ccsc2)sc2ccccc12,x,x,x,6%,x,x
SMILES,Shiga toxin inh,CHX counter,Pf growth 96h,SARS PLpro yeast,Pf growth 48h,NS1 inh
CN1CCC(N(C)C(=O)CCc2nc3ccccc3n2-c2ccccc2)CC1,-7,-3,u,-1%,-13%,x
COc1ccc(CNC(=O)C2CCC(CNS(=O)(=O)c3ccccc3)CC2)cc1 (configuration not stated),3,1,0%,1%,3.7µM*,-6%
O=C(COc1ccc(Br)cc1)N1CCN(c2ccccc2)CC1,-10,-3,4.7µM*,-6%,x,-11%
O=C1NNC(c2ccccc2)=N/C1=C\c1ccccc1,-11,-1,u,0%,-12%,-1%
CCN1CCN(c2ncnc3c2oc2nc(C(C)C)c4c(c23)CCC4)CC1,-9,-4,3.3µM*,-1%,16%,-2%
COc1cccc2c1C(=O)c1c(O)c3c(c(O)c1C2=O)C[C@@](O)(C(=O)CO)C[C@@H]3OC1CC(N)C(O)C(C)O1 (some centres not stated),x,x,0.067µM*,x,0.43µM*,x
CC(C)(C)c1ccc(OCC(=O)Nc2ccc3c4c(cccc24)C(=O)NC3=O)cc1,3,4,u,1%,u,1%
CC(Sc1nnc(COc2ccc([N+](=O)[O-])cc2)n1C)C(=O)O (configuration not stated),-15,6,-20%,0%,1%,-1%
CC1CCCC(C)N1CCCNC(=O)c1ccc2c(c1)NC(=O)c1ccccc1S2 (configuration not stated),-2,9,u,-2%,4.1µM*,-15%
CCC(=O)n1nc(-c2ccco2)nc1SCc1ccccc1,32*,35*,1%[5.75 µM],-11%,34%,-18%
O=C(/C=C/c1cccs1)Nc1ccc(N2CCOCC2)c(S(=O)(=O)Nc2ccccc2Cl)c1,61*,21*,u,11%,u,13%
C/C(=N\Nc1ncc(Cl)cc1Cl)c1ccccn1,119*,43*,u,23%,-27%,x
Nc1ccccc1-c1nnc(-c2ccccc2N)n1N,57*,38*,88%,-1%,93%,1%
COc1ccc(-n2c(=S)[nH]c3cc(C(=O)Nc4ccc(C)c(F)c4)ccc3c2=O)c(OC)c1,37,9,-17%,2%,-14%,-2%
COc1cccc(/C=N/n2c(C)nc3ccccc32)c1OC,38*,21,38%,-8%,2%,-54%
COc1cccc(C2C(C#N)=C(N)OC3=C2C(=O)CC(c2ccco2)C3)c1OCc1ccc(F)cc1 (configuration not stated),-8,-4,65%,-5%,6.6µM*,-24%
CCOc1ccc(CNc2ccc3c(c2)ncn3C)cc1,38*,35*,10µM*,-11%,-13%,-7%
COc1ccc(NC(=O)CN(C)S(=O)(=O)c2ccc(Cl)cc2)cn1,x,x,u,-4%,u,x
CN1C(=O)C(=O)N(CC(=O)N2CCc3ccccc32)C1=O,44,6,u,4%,x,8%
O=C(Nc1ccccc1)c1ccc(CSc2ncccn2)cc1,107*,97*,201%,-3%,263%,-20%
CCN(CC)c1cc(C)c2cc(NC(=O)c3cccs3)ccc2n1,40,23*,u,7%,u,x
COC(=O)c1cc(OC)c(OC)cc1NC(=S)N1CCN(C/C=C/c2ccccc2)CC1,-15,-2,25%,7%,u,-12%
Cc1cc(S(=O)(=O)NCc2ccccc2)ccc1OCC(=O)NCc1ccccn1,-10,-2,9.3µM*,-1%,-6%,0%
